Laboratory results published in PubChem BioAssay (Tox21).
Results filed as inconclusive are left out. Active and inactive are the calls of the source. Calls follow the shape of the dose curve; as a rule, active = well fitted activation curve with a large enough effect in the signal ratio in the repeat runs (not every such curve was filed as active); inconclusive = weak or mixed curves; inactive = flat fitted curve, though single readings scatter; the % refers to the signal ratio.

Assay: qHTS assay to identify small molecule agonists of the hypoxia (HIF-1) signaling pathway (AID 1224846)
Settings: HRE-bla ME-180 cells, beta-lactamase ratio, 17 h; series mostly up to 76.8 µM
Text: U.S. Tox21 Program National Center for Advancing Translational Sciences [NCATS] NIH Chemical Genomics Center [NCGC] U.S. Environmental Protection Agency [EPA] National Institutes of Environmental Health Sciences [NIEHS] National Toxicology Program [NTP] U.S. Food and Drug Administration [FDA] Tox21 Assay Overview: Hypoxia-inducible factor-1 (HIF-1) is the major hypoxia-regulated transcription factor that controls cellular responses to low oxygen concentration. HIF-1 is composed of two subunits: hypoxia responsive HIF-1-alpha and constitutively expressed HIF-1-beta, which is also known as aryl hydrocarbon receptor nuclear translocator. During hypoxic conditions, HIF-1-alpha heterodimerizes with HIF-1-beta and translocates into the nucleus where the HIF-1 complex binds to the hypoxia-response element (HRE) and activates expression of target genes such as VEGF (vascular endothelial growth factor). The HIF-1 pathway is essential to normal growth and development, and is involved in the pathophysiology of cancer, inflammation, and ischemia. Using a beta-lactamase reporter-gene under control of the hypoxia response element, a cell-based assay [CellSensor(TM) HRE-bla ME-180 from Life Technologies, Carlsbad, CA] was used to measure hypoxia-induced signaling. Tox21 10K library compounds were measured for their ability to induce the reporter gene activity.
Tox21 Assay Protocol Summary: HRE-bla ME-180 cells were dispensed at 2,000 cells per well in 6 uL of assay medium containing 0.5% dialyzed FBS into black wall/clear-bottom 1536-well plates using a Multidrop Combi (Thermo Scientific, Waltham, MA) dispenser. After the assay plates were incubated at 37C and 5% CO2 for 5 hrs, 23 nL of compounds dissolved in DMSO, positive controls or DMSO only was transferred to each well of the assay plate using a Pintool station (Kalypsys, San Diego, CA). The assay plates were incubated at 37C and 5% CO2 for 17 hrs. One uL of LiveBLAzerTM B/G FRET substrate (CCF4-AM) (Life Technologies) was added to each well using a Flying Reagent Dispenser (Aurora Discovery, San Diego, CA).
% is scaled to controls: 0 for no effect and ±100 for the full control effect.

**Q.** For `O=P(O)(O)C(O)(Cc1cccnc1)P(=O)(O)O`, which outcome is on record?
**A.** inactive

**Q.** Which outcome does the source give for `Clc1ccc2c(c1)Nc1ccccc1S2` here?
**A.** inactive

**Q.** For `CCCc1ccc(O)c(OC)c1`, which outcome is on record?
**A.** inactive

**Q.** Which outcome does the source give for `C/C(=N\O)c1ccc(OCC(=O)N2CCCCC2)cc1` here?
**A.** inactive

**Q.** With `CC(CC(=O)Cl)CC(C)(C)C` (stereo not given) as the molecule, how does the outcome read?
**A.** inactive

**Q.** Which activation does the source give for `CCCCCCCCCCCCCCCC(=O)OC` here?
**A.** 0.217% [at 15.8 µM] (inactive)

**Q.** Which activation does the source give for `C=CCCCCCCCCCCCCCC` here?
**A.** -0.445% [at 15.8 µM] (inactive)

**Q.** For `CCCCCCCCS(=O)(=O)O`, which outcome is on record?
**A.** inactive

**Q.** With `CCCC[O][Al]([O]CCCC)[O]CCCC` as the molecule, how does the outcome read?
**A.** inactive

**Q.** Which outcome does the source give for `CCOc1ccccc1OCCN[C@H](C)Cc1ccc(OC)c(S(N)(=O)=O)c1` here?
**A.** inactive

**Q.** For `CCCCCCCCCCCCCCBr`, which outcome is on record?
**A.** inactive

**Q.** Which outcome does the source give for `Cc1cc(C)c(C)c(C)c1` here?
**A.** inactive

**Q.** Which outcome does the source give for `CNC(=O)c1c(I)c(NC(C)=O)c(I)c(C(=O)O)c1I` here?
**A.** inactive

**Q.** With `CCCCCC(=O)CC` as the molecule, how does the outcome read?
**A.** inactive

**Q.** Which outcome does the source give for `C=CCn1cc[n+](C)c1` here?
**A.** inactive

**Q.** With `N=C(N)S(=O)O` as the molecule, how does the outcome read?
**A.** inactive

**Q.** Which outcome does the source give for `O=C(O)COc1ccc2ccccc2c1` here?
**A.** inactive

**Q.** With `CC(CN1CC(=O)NC(=O)C1)N1CC(=O)NC(=O)C1` (stereo not given) as the molecule, how does the outcome read?
**A.** inactive

**Q.** For `CC(=O)O[C@@H]1CC2C3CCc4cc(OC(=O)c5ccccc5)ccc4C3CCC2(C)[C@H]1OC(C)=O` (stereo not given in full), which outcome is on record?
**A.** inactive

**Q.** For `CCCCCCCCCCCC(C)=O`, which outcome is on record?
**A.** inactive

**Q.** For `CCCC(C)C(O)CC` (stereo not given), which outcome is on record?
**A.** inactive

**Q.** Which outcome does the source give for `Cc1cc(O)c(Cl)cc1C` here?
**A.** inactive

**Q.** For `C/C=C(\C)C=O`, which outcome is on record?
**A.** inactive

**Q.** With `C/C(Cl)=C/CCl` as the molecule, how does the outcome read?
**A.** inactive

**Q.** With `O=C(O)P(=O)(O)O` as the molecule, how does the outcome read?
**A.** inactive

**Q.** With `CC(=O)SC[C@@H](C)C(=O)N1CCC[C@H]1C(=O)N[C@@H](Cc1ccccc1)C(=O)O` as the molecule, how does the outcome read?
**A.** inactive

**Q.** For `COc1cc(C(=O)NC2CCCNC2)cc(OC)c1OC` (stereo not given), which outcome is on record?
**A.** inactive

**Q.** With `CCCCC(CC)COC(=O)CC#N` (stereo not given) as the molecule, how does the outcome read?
**A.** inactive

**Q.** For `CCCCCCCCCCCCCCCCN(C)C`, which activation is on record?
**A.** -0.212% [at 7.01 µM] (inactive)

**Q.** With `CC(C)C(=O)Nc1cccc(C2CN3CCSC3=N2)c1` (stereo not given) as the molecule, how does the outcome read?
**A.** inactive

**Q.** For `CCNC(=O)C(C)OC(=O)Nc1ccccc1` (stereo not given), which outcome is on record?
**A.** inactive

**Q.** For `CCCCN(CCCC)CCCCCCN(CCCC)CCCC`, which outcome is on record?
**A.** inactive

**Q.** Which outcome does the source give for `CCC(C)c1nccnc1OC` (stereo not given) here?
**A.** inactive

**Q.** With `CC(C)=CCC/C(C)=C\C#N` as the molecule, how does the outcome read?
**A.** inactive

**Q.** Which outcome does the source give for `CCCC(=O)OC` here?
**A.** inactive

**Q.** Which activation does the source give for `C[C@@H]1NC(=O)[C@@H](N)CNC(=O)[C@H](C2CCNC(N)=N2)NC(=O)/C(=C/NC(N)=O)NC(=O)[C@H](CNC(=O)C[C@@H](N)CCCN)NC1=O` (stereo not given in full) here?
**A.** -0.509% [at 0.291 µM] (inactive)

**Q.** With `CCOC(=O)CC(C(C)=O)C(C)=O` as the molecule, how does the outcome read?
**A.** inactive

**Q.** Which outcome does the source give for `C=COCCCCO` here?
**A.** inactive

**Q.** Which outcome does the source give for `OCCC(F)(F)C(F)(F)C(F)(F)C(F)(F)C(F)(F)C(F)(F)F` here?
**A.** inactive

**Q.** With `NNC(=O)OCc1ccccc1` as the molecule, how does the outcome read?
**A.** inactive
